Results from PubChem BioAssay AID588850 (Sanford-Burnham Center for Chemical Genomics, 2011).
The whole screen tested about 360,000 compounds, of which about 3,100 (0.86%) were called active.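 The calls were made as follows: active = at least 50% inhibition at 5 µM, scaled per plate between neutral and stimulator controls; inactive = the rest.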 What follows is part of a selection rich in actives, with near analogues and random picks from the rest.

Assay: inhibitors of PAF-induced NF-kB signaling, primary screen, cell-based, GFP fluorescence, uHTS (AID 588850);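 also: PAF is a Pseudomonas aeruginosa culture filtrate used as stimulus; plate controls were PAF-stimulated DMSO wells for no effect and unstimulated DMSO wells for full effect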
Conditions: KKLEB NF-kB-GFP reporter, GFP fluorescence overnight, at 5 µM, hits give high values

inhibition, inactive:
O=C(Nc1cccc([N+](=O)[O-])c1)N1CCc2ccccc2C1 21.9%
CCCc1nc(N)nc2c1C(=O)CC(C)(C)C2 16.2%
CCOC(=O)c1nnn2c3ccccc3c(=O)n(C)c12 -25.2%
CCOC(=O)c1ccc(S(=O)(=O)N(CCO)Cc2cc3cc(OC)c(OC)cc3[nH]c2=O)cc1 -25.3%
Cc1cccc(NC(=O)CCN2CC(C)CC(C)C2)c1 (stereo not given) 1.5%
COc1ccc(CCNC(=O)CN(c2ccccc2)S(C)(=O)=O)cc1OC -0.3%
CC(=O)c1ccccc1NC(=O)COC(=O)C1COc2ccccc2O1 (stereo not given) -8.8%
Cc1onc(NC(=O)c2ccc([N+](=O)[O-])o2)c1Br 27.3%
O=C(O)c1ccccc1NC(=O)c1ccccc1-c1ccccc1C(=O)O 11.9%
O=C(NNC(=O)c1ccc(-n2cncn2)c([N+](=O)[O-])c1)c1ccccc1 14.4%
CN(CC(=O)Nc1ccc(OC(F)(F)F)cc1)C(=O)C1CCC1 6.5%
COc1ccc(-c2cc(C(=O)N(C)CC(=O)Nc3ccccc3Cl)c3ccccc3n2)cc1OC 22.9%
CC(C)=CC(=O)Nc1nnc(-c2ccc(F)cc2)s1 0.2%
COCCN(C(=O)CCC(=O)Nc1ccccn1)C(C(=O)NCCC(C)C)c1ccc(OC)cc1 (stereo not given) -7.9%
Cc1ccc(CC(=O)Nc2ccc(OC(F)F)c(Cl)c2)cc1C 2.1%
Cc1ccc(S(=O)(=O)N2C[C@H]3n4c(=O)ccc(=O)n4C[C@H](OC(=O)NC4CCCC4)[C@@]3(O)C2)cc1 -0.9%
N#CC1(Nc2ccc(-c3ccc(Cl)cc3)cc2)CCCC1 -34.4%
COc1ccc(NC(=O)c2sc(N3CCOCC3)nc2-c2ccccc2)c(OC)c1 9.3%
O=C(N/N=C/c1cc(Br)c(O)c([N+](=O)[O-])c1)C(O)(c1ccccc1)c1ccccc1 -3.5%
Cc1cc(OCCCC(=O)Nc2cc(S(=O)(=O)N3CCOCC3)ccc2N2CCOCC2)ccc1Cl 7.1%
COc1cc(OC)c(C(=O)NNC(=O)c2ccccc2-n2cccc2)cc1OC -9.9%
NC(=O)CSc1nnc(-c2cccc(S(=O)(=O)N3CCOCC3)c2)o1 -5.1%
O=C(Nc1ccc(F)cc1)Nc1nnc([C@H]2C[C@H](O)[C@@H](CO)O2)s1 8%
CC(=O)c1cccc(-c2cnc3c(NC=O)cc(-c4cccc(C(=O)N(C)C)c4)cn23)c1 0.7%
CS(=O)(=O)c1cccc(-c2ccc3nncn3c2)c1 5.2%
O=C(Nc1cccnc1)c1noc2c1CCCCC2 -3.7%
CCCCCCCCCCCCCCCC(=O)OC/C=C(C)/C=C/C=C(C)/C=C/C1=C(C)CCCC1(C)C -16.9%
N#CC1(C#N)C(C(=O)C23CC4CC(CC(C4)C2)C3)C12CCOCC2 (stereo not given) 12.2%
COc1cc(C(=O)OC(C)C(=O)NCC2CCCCC2)cc(NC(=O)c2ccco2)c1OC (stereo not given) -5.7%
COc1ccc(Br)cc1CN1CCN(C(=O)c2cccc(OC)c2OC)CC1 18.7%
Cc1ccc(S(=O)(=O)N/N=C(\c2ccccc2)C2CC2)cc1 14.8%
O=C(CNS(=O)(=O)c1cccc(C(F)(F)F)c1)Nc1ccccc1F -4.7%
Cc1c(Nc2nc3ccccc3nc2NS(=O)(=O)c2cccs2)c(=O)n(-c2ccccc2)n1C 9.5%
Cc1ccc(S(=O)(=O)CCC(=O)OCC(=O)N(C)Cc2ccccc2)cc1 7.6%
CCOc1ccc(S(=O)(=O)NCCC(=O)NNC(=O)c2ccc(F)cc2)cc1 9.6%
COCCN(C(=O)CCC(=O)Nc1nccs1)C(C(=O)NCCC(C)C)c1ccc(F)cc1 (stereo not given) -16.8%
CCN(C(=O)CSc1nnnn1-c1ccccc1OC)C1CCS(=O)(=O)C1 (stereo not given) 6%
COCCNC(=O)c1ccc2c(c1)ncn2-c1ccc(C)c(Cl)c1 -3.6%
Cc1cc(OC(=O)c2ccccc2Cl)ccc1N1C(=O)CCC1=O -7.9%
Cc1cc(-c2ccccc2)n2nc(C)c(-c3ccccc3)c2n1 5.2%
CN1CCN(c2ccc(NC(=O)c3cc(Cl)c4c(c3)OCCO4)cc2)CC1 -18.8%
COc1cc(/C=N/Nc2ccc(C)cc2)cc(Br)c1O -27.2%
C[C@H]1Cn2cnc(C(=O)N[C@H](C)c3ccccc3)c2C(=O)N1 -3.8%
CC(C)c1nc(SCC(=O)NC(=O)NC(C)(C)C)n[nH]1 -0.6%
Cc1cc2c3ccccc3[nH]c(=O)n2n1 -16.8%
O=C(COC(=O)Cn1cnc2ccccc2c1=O)NCC12CC3CC(CC(C3)C1)C2 -1.8%
O=C(COc1ccc([N+](=O)[O-])cc1)Nc1cccc(C(=O)Nc2ccccc2C(=O)O)c1 -36%
CCN1CCC2(CC1)N=C(c1ccc(F)cc1)C(=S)N2C(=O)c1ccc(C)cc1 18%
C=CCN1C=C(C(=O)c2ccccc2)C(=O)CC1 3.5%

inhibition, active:
O=C(Cc1ccc(Cl)c(Cl)c1)Nc1ccc(SC(F)F)cc1 60.8%
O=C(Nc1ccccc1Cl)/C(Cl)=C(\Cl)S(=O)c1ccccc1 (stereo not given) 82.8%
O=C(Nc1ncc([N+](=O)[O-])s1)C1COc2ccccc2O1 (stereo not given) 60.8%
CCN1CCC(O)(/C=C/c2ccc(C)cc2)C(C(=O)/C=C/c2ccc(C)cc2)C1 (stereo not given) 79.8%
CC(=O)OCC(=O)C1(O)CCC2C3CC(C)C4=CC(=O)CCC4(C)C3C(O)CC21C (stereo not given) 73%
Cc1ccc(N(Cc2cc(=O)[nH]c3ccccc23)C(=O)CCl)cc1 63.4%
CC(=O)Oc1c(C(=O)c2nnc(C)o2)c(=O)n(Cc2ccccc2)c2ccccc12 50.9%
COC(=O)c1ccc(C(=O)Nc2cc(Cl)ccc2Cl)cc1NC(=O)c1ccccc1C 54%
COc1cccc(/C=N/Nc2cc(C)nc(-c3ccccc3O)n2)c1O 89.8%
CN(C)C(=O)c1cccc(-c2cnc3sc(NCc4ccc5c(c4)OCO5)nn23)c1 82.2%
Oc1cccc2ccc(/C=C/c3ccc(Br)s3)nc12 82.5%
